# HSF1 inhib: HSF1 inhibition. NIH3T3-HGL HSE-luciferase, MG132-induced, luminescence 8 h; active compounds read low. activity change, negative = inhibition, % at 7.5 µM (by protocol). 0.77% of 300,000 active. AID 2098;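 active means more than half of replicate wells show activity change below -50%, luminescence cut by over half; inconclusive means some wells, but at most half, below -50%; inactive means no replicate well below -50%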;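 further: luciferase reports HSF-1 transcriptional activity via heat shock element; 0% = median of DMSO wells and -100% = zero luminescence signal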
# TWEAK-Fn14 inh: blocks TWEAK-Fn14 interaction in a reporter cell assay | TWEAK-stimulated Fn14 reporter cells, luciferase luminescence, 8 h | inhibition, % at 10 µM | 2% of 360,000 active | AID 1159606; in the data active means inhibition above about 50%
# HSF1 activator: increases HSF-1 driven luciferase reporter signal; NIH3T3-HGL HSF-1 luciferase reporter, MG132, 8 h; 100% = twice DMSO control signal; activation, % at 9 µM; 1.7% of 300,000 active;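 active means mean replicate activation of at least 50% with a set share of replicates each reaching 50%; inconclusive means only one of those two conditions met; inactive means mean below 50% and too few replicates reaching it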;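 further: 0% = median of the neutral control wells and 100% = twice that signal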
# TROY signal inh: TROY signaling inhibition; inhibition, % at 10 µM; AID 1347056; Q293 LMP1-TROYcd NF-kB luciferase reporter, 4 h; 0.98% of 360,000 active;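 active means compounds whose plate-normalised and pattern-corrected inhibition of the luciferase reporter signal at the single screening dose is 50% or more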
# EBV LMP1 NFkB: Epstein-Barr LMP1 NF-kappaB reporter inhibition. LMP1-induced NF-kappaB luciferase reporter cells, luminescence. inhibition, % at 12.5 µM. 0.69% of 350,000 active. AID 504558; in the data active means inhibition above about 41%; inconclusive means no clear call, values can overlap the other calls;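 further: 0% = neutral control wells and 100% = reference inhibitor control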
# HSP90 inh: HSP90 refolding inhibition in rabbit reticulocyte lysate; inhibition, % at 5.6 µM; luciferase refolding luminescence, 3 h; 0.91% of 290,000 active;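 active means inhibition above the screen-wide mean plus 3 SD, computed separately per campaign, cut at about 16% in these data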;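 further: 0% = DMSO wells and 100% = 60 µM geldanamycin wells; inhibitors lower the luminescence because luciferase stays unfolded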
# * hit, by the source's call; ? = inconclusive; . = no result given. Sampled rows, rich in hits. Any-hit rate of the full collection: about 4.7%.
SMILES,HSF1 inhib,TWEAK-Fn14 inh,HSF1 activator,TROY signal inh,EBV LMP1 NFkB,HSP90 inh
COc1ccc(C(O)c2nc(-c3cc(F)cc(Cl)c3)cs2)cc1 (stereo not given),.,-6,.,1,.,.
CC1CCN(CCCNC(=O)c2ccc3c(=O)n(Cc4ccc(Cl)cc4)c(=S)[nH]c3c2)CC1,25,-29,79*,-32,-16,-3
CCCn1c(C)cc(C(=O)COc2ccc(-c3nnco3)cc2)c1C,.,6,.,13,-12,16*
O=Cc1ccc(OCc2cccc(C(F)(F)F)c2)cc1O,0,15,17,30,20,-4
CCNC(=O)C1CCCN(C(=O)c2c(-c3ccccc3)noc2C)CC1 (stereo not given),.,7,.,-6,.,.
CCOC(=O)N1CCN(C(=O)c2cc(-c3ccc(OCC)cc3)nc3ccccc23)CC1,34,-8,79*,-30,11,0
Nc1nc(N)c2cc(Sc3ccc(Cl)cc3)ccc2n1,.,22,.,25,8,.
O=c1[nH][nH]c2c1[C@H](c1ccc(Cl)cc1)O[C@H](C1CCCC1)C2,.,-36,.,2,.,.
O=C(c1cccc(Cl)c1)N1CCC(=O)N([C@H](COCc2ccccc2)Cc2ccccc2)CC1,.,-3,.,-10,.,.
Cc1cccc(C)c1NC(=O)CN(Cc1ccccc1)Cc1ccccc1,.,-15,.,24,.,.
COC(=O)C(=C/C(C)=C/c1cccnc1)C(=O)OC,-35,65*,-48,42,15,1
COCCNC(=O)CSC1=N/C(=C/c2ccc(Cl)c(Cl)c2)C(=O)N1c1ccccc1F,-61*,57*,-69,23,-3,3
CC1=NN(c2ccccc2)C(=O)C1N=Nc1ccc(S(N)(=O)=O)cc1 (stereo not given),-78*,-5,-80,-14,2,8
Cc1cc(C)n(CC(=O)N/N=C/c2ccc([N+](=O)[O-])s2)n1,3,7,4,-16,-5,-1
C=C1C(=O)N(C)CCC1C(CC)C(=O)OC (stereo not given),.,-5,.,-10,4,.
CC(C)C(=O)N1CCCCCCN1C(=O)C(C)C,.,-7,.,-1,1,.
O=C(NCCc1ccccc1C(F)(F)F)c1cc(COc2ccccc2)on1,.,-2,.,8,-26,.
COc1ccc(C(C)(O)c2nc(-c3ccc4ccccc4c3)cs2)cc1 (stereo not given),.,24,.,-2,.,.
O=c1cc(-c2ccc(O)c(O)c2)oc2c1ccc1ccccc12,.,8,.,33,3,.
COc1ccc(NC(=O)c2cc(C3CCCCN3C(=O)c3ccc4c(c3)CCO4)on2)c(C)c1 (stereo not given),.,11,.,7,.,.
O=C1NC[C@H](CCCCN2C[C@H](Cc3ccccc3)N(CCC3CCCCC3)C(=O)C2=O)N(CCC2CCCCC2)C1=O,.,27,.,77*,.,.
C#CCN(CC(=O)OCC)S(=O)(=O)CCNC1CC1,.,11,.,-5,.,.
CCOC(=O)C1(C)CCN1C(=O)c1cccc(Cl)c1 (stereo not given),.,-3,.,-5,.,.
O=C(Nc1ccc2c3c(cccc13)CC2)c1ccco1,10,9,11,14,-6,-1
NC(=O)CC(NC(=O)Cc1cccc2ccccc12)c1ccc(NCc2ccccc2)c([N+](=O)[O-])c1 (stereo not given),10,0,18,-1,-1,.
SMILES,HSF1 inhib,TWEAK-Fn14 inh,HSF1 activator,TROY signal inh,EBV LMP1 NFkB,HSP90 inh
Cc1nc(N2CCN(Cc3ccccc3)CC2)nc2c1CCC2,-3,60*,-4,12,0,0
Cc1nn(-c2ccccc2Cl)c(Cl)c1/C=N/Nc1nc2ccccc2s1,-84*,108*,-86,95*,56*,5
C#CCn1c(=O)c2c(ncn2C)n(C)c1=O,-2,-11,-3,-12,44*,.
O=C(O)CN1C(=O)/C(=C\c2cc(Br)ccc2OCc2ccccc2Cl)SC1=S,-7,-20,14,50,-11,-1
Cc1cc(C(C#N)c2ccc(Cl)cc2)c(Cl)cc1NC(=O)c1cc(I)cc(I)c1O (stereo not given),-14,24,-1,70*,6,.
O=[N+]([O-])c1ccc(Sc2ccccc2)nc1,17,18,53*,0,3,3
Cc1ccc(NC(=O)CSc2ccc(-c3ccc4c(c3)OCO4)nn2)cc1F,6,-25,20,-69,-26,-5
Cc1cc2ncn(CS(C)(=O)=O)c2cc1C,-6,0,-5,-7,6,3
CCOC(=O)Cc1csc(NC(=O)c2sc3nc4ccc(CC)cc4cc3c2N)n1,-54*,8,-64,3,-2,0
CCOC(=O)c1cccc(NC(=O)Cn2c(CC(=O)NC)nc3ccccc32)c1,85,4,101*,12,5,-2
Cc1nc(C)c(-c2ccc(SCc3ccc(Cl)cc3)nn2)s1,11,11,16,-1,-19,7
O=C(N/N=C\c1c(O)ccc2ccccc12)c1cncc(Br)c1,-16,-3,-21,19,38,-6
CC(C)c1nc(NCc2ccccc2)c(C#N)c2c1CCCC2,-14,-13,-37,-8,-25,-3
Nc1nc(SCc2ccc(Br)cc2)c2ncn(C3OC(CO)C(O)C3O)c2n1 (stereo not given),.,-20,.,-9,2,.
Nc1nc(Cl)cc(N2CCC(c3cc(-c4ccc(Cl)cc4)n[nH]3)CC2)n1,2,94*,23,40,-8,7
Cc1ccc2nc(SCc3ccc([N+](=O)[O-])cc3)[nH]c2c1,67,-4,82*,-18,4,-6
Oc1ccccc1N1CCN(c2ncnc3scc(-c4ccc(F)cc4)c23)CC1,-83*,25,-87,15,6,2
CN(C)C=NC(=O)c1[nH]c2ccc(Cl)cc2c1-c1ccccc1,6,69*,9,43,-4,7
COc1ccc(CNC(=O)c2sc(=O)n(Cc3ccc(C)cc3)c2C)cc1OC,.,5,.,15,.,.
COc1ccc(NC(=O)COC(=O)/C=C/c2ccc(OC)c(S(=O)(=O)N3CCOCC3)c2)cc1,-7,-2,2,-17,54*,3
COc1ccc(Nc2nnc(SCC(=O)/C=C3/N(C)c4ccccc4C3(C)C)s2)cc1,-11,71*,-8,37,13,4
CCCCCCN1CC(=O)N2[C@@H](Cc3c([nH]c4ccccc34)C2(C)C)C1=O,-51*,14,-58,5,-13,0
Cn1c(=O)oc2cc(S(=O)(=O)Nc3ccc4c(c3)OCCO4)ccc21,-37,65*,-43,5,12,0
CC1CC(C)(C)N(C(=O)NC2CCCCC2)c2ccccc21 (stereo not given),11,1,57*,-21,-5,-1
Cn1cnnc1SCC(=O)n1c2ccccc2c2ccccc21,-4,0,4,7,46*,1
Cc1ccc(N(C(=O)c2csnn2)C(C(=O)NC(C)(C)C)c2ccncc2)cc1 (stereo not given),14,15,22,-39,5,-2
O=C(COc1ccccc1[N+](=O)[O-])Nc1cccnc1,10,-28,31,-21,-13,-6
O=C(NC(=S)Nc1ccc(N2CCCCC2)c(Cl)c1)c1ccc2c(c1)OCCO2,-60*,35,-64,-17,16,2
COCCN1C[C@@H](CO)O[C@@H](n2cnc3c(N(C)C(C)C)ncnc32)C1,.,-15,.,9,.,.
